Jurkat NFkB inh = lowers PMA/ionomycin-induced NF-kB signal in Jurkat cells; 330,000 compounds, 0.53% hits; inhibition, % at 4 µM; AID 435003; PMA/ionomycin-induced NF-kB luciferase reporter, luminescence; in the data active = inhibition above about 50%
697 NFkB inh = inhibitors of the PMA/ionomycin-induced NF-kB reporter in 697 B cells. inhibition, % at 4 µM. 330,000 compounds, 0.33% hits. 697 B-cell NF-kB luciferase reporter, 16 h; in the data active = inhibition above about 35%
Gli-Sufu block = antagonists of Gli-Sufu signaling; 340,000 compounds, 0.74% hits; inhibition, % at 5 µM; Sufu-KO-LIGHT fibroblasts, Gli luciferase reporter luminescence;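 active = inhibition above about 55%, limit read from the data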;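 note: 0% = DMSO-treated cells and 100% = wells with medium but no cells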
KLF5 inh = inhibitors of KLF5 expression | inhibition, % at 5 µM | DLD-1 KLF5 promoter-luciferase reporter, luminescence | 290,000 compounds, 0.23% hits;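 active = inhibition above a per-plate limit of that plate's mean compound inhibition plus 3 SD, cut at about 60% in these data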;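 note: 0% = DMSO wells and 100% = LY294002 at 200 µM; higher means less KLF5 promoter-driven luciferase light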
aSyn UTR inh = 5' untranslated region of α-synuclein, MLPCN primary screen; alpha-synuclein 5'UTR reporter, inhibitor activity; inhibition, % (tested at 7.5 µM); 300,000 compounds, 0.82% hits; in the data active = inhibition above about 60%;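 note: H4 neuroglioblastoma cells stably carrying SNCA 5'UTR luciferase fusion; 0% = DMSO wells and 100% = positive control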
Mdm2 MdmX PPI = disrupts the human Mdm2-MdmX interaction; O15151+Q00987; SaOS-2 split-luciferase Mdm2/MdmX complementation, luminescence; inhibition, % at 8 µM; 330,000 compounds, 3% hits;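 active = inhibition of at least 50% at 8 µM in the primary screen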
Target sequence (O15151 whole entry, looked up): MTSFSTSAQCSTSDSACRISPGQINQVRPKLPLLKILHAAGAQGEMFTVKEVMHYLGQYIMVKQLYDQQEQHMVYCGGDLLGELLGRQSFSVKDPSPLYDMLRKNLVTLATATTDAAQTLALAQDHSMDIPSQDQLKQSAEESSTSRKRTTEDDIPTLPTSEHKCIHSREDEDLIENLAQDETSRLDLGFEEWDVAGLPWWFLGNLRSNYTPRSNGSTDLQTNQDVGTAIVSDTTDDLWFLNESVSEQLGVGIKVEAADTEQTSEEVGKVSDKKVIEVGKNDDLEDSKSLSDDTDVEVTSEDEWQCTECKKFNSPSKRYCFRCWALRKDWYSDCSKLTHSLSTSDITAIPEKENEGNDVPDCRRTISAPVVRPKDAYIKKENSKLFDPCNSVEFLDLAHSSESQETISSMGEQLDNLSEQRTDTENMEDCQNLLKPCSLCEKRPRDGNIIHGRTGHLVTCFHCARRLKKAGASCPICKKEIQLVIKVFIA
Target sequence (Q00987 whole entry, looked up): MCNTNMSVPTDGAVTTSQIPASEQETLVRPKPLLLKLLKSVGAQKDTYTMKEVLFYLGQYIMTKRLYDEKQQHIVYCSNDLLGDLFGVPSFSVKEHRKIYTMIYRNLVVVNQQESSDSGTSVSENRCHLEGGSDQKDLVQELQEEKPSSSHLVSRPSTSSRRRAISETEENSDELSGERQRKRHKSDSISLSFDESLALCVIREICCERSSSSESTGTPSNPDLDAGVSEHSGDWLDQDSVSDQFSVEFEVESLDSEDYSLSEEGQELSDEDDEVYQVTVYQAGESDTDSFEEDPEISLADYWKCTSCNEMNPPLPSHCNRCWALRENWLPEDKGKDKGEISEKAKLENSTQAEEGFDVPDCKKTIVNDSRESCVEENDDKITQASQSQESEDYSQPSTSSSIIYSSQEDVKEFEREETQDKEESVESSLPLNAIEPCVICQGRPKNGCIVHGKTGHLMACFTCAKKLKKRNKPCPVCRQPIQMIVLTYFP
Jurkat NFkB conf = inhibitors of the PMA/ionomycin-induced NF-kB reporter in Jurkat cells, retest; shares compounds with Jurkat NFkB inh; Jurkat NF-kB luciferase, 16 h; inhibition, % at 4 µM; 2,700 compounds, 27% hits;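 active = inhibition reaching about 45% at 4 µM in either replicate, limit read from the data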;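 note: plate controls were PMA/ionomycin stimulated DMSO wells for no effect and unstimulated DMSO wells for full effect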
* = called active by the depositor; / = no result given. A selection: hits, their analogues and other compounds. The true share with any hit is near 4.1%.

SMILES	Jurkat NFkB inh	697 NFkB inh	Gli-Sufu block	KLF5 inh	aSyn UTR inh	Mdm2 MdmX PPI	Jurkat NFkB conf
CCOC(=O)c1ccc(NC(=O)c2nc[nH]c2C(=O)NCCCCNC(=O)c2[nH]cnc2C(=O)Nc2ccc(C(=O)OCC)cc2)cc1	67.2*	9.0	27.0	/	/	16.5	22.8
COc1ccc2cc3cc(C(=O)N4CCCCC4C)oc3nc2c1 (stereo not given)	-156.5	-234.1	-97.2	-106.1	-32.3	-130.1	-124.8
COc1ccc(-c2c(C)nc3c(-c4ccc(F)cc4)cnn3c2N)cc1	-182.9	-207.1	-9.2	-143.1	-142.9	31.7	-72.8
Clc1ccc(C2Nc3cccc4cccc(c34)N2)c(Cl)c1	/	/	-34.0	/	/	/	/
CN(C)c1cc[n+](CC(=O)Nc2ccc(Oc3ccccc3)cc2)cc1	85.0*	-13.8	23.2	16.7	48.8	45.0	36.0
COC(=O)C1Cc2c([nH]c3ccccc23)CN1 (stereo not given)	53.3*	-7.7	-3.4	-7.3	-33.8	-14.8	7.8
Cc1ccc(Nc2nc(-c3ccc(O)c(O)c3)cs2)nc1	53.2*	-33.7	64.2*	-0.6	-216.3	16.5	-0.7
CCC(NC(=O)c1ccccc1NC(=O)c1ccccc1)C(=O)NNC(=O)c1cccnc1 (stereo not given)	-15.7	16.7	30.5	27.7	2.7	30.4	/
CCN(CC)C(=O)Cn1cc(S(=O)(=O)CC(=O)NCc2ccccc2)c2ccccc21	-19.3	-0.4	-2.2	7.0	-5.7	6.0	/
CC(C)Oc1ccc(CN2CCC(n3nccc3NC(=O)C3CC3)CC2)cc1	8.6	14.9	9.7	-7.5	-12.1	26.1	/
O=C(NCCc1ccc(Cl)cc1)c1ccc2c(c1)OCCO2	-168.5	-222.7	-86.0	-120.8	-37.7	-85.7	-132.8
Cc1ccc2oc(C(=O)N3CCN(Cc4ncccc4C)CC3)c(C)c2c1	-2.5	-2.0	0.0	-22.9	-18.2	6.5	/
CC(/C=N\NC(=O)CN1CCN(S(=O)(=O)c2ccc(C)cc2)CC1)=C\c1ccccc1	/	/	7.5	-10.9	23.5	/	/
Cc1ccc(C(C)C)c(OCC(O)CN2CCc3ccccc3C2)c1 (stereo not given)	-0.1	-14.1	42.0	-20.8	12.8	19.6	/
COc1ccccc1NC(=O)CSc1nnnn1-c1ccc(F)cc1	-9.4	2.9	-10.4	-13.9	1.9	10.0	/
CC(C)(C)c1ccc(C(=O)NCCc2ccccc2)cc1	-184.6	-239.9	/	-18.3	31.9	-58.7	-151.9
CC(C)[C@H](NS(=O)(=O)c1cccc(C(F)(F)F)c1)C(=O)OCC(=O)NC(=O)NCc1ccco1	17.3	-4.9	14.5	/	/	-5.2	/
CCn1c2ccccc2c2cc([N+](=O)[O-])ccc21	1.9	10.5	-2.7	-10.6	8.9	-3.9	/
CCC(=O)/C=C1/Sc2ccc(OC)cc2N1CCO	3.3	-5.4	-1.1	-7.8	-6.8	-4.0	/
Cc1cccc(Nc2nc(-c3cccs3)cs2)n1	-141.9	-138.3	-30.8	-193.5	-90.5	-230.9	/
Cc1ccc(CNC(=O)COc2ccc(C)nc2[N+](=O)[O-])cc1	87.1*	-29.2	-0.2	-14.5	20.3	9.2	0.3
Cc1cc(=O)oc2cc(OCC(=O)N3CCc4ccccc4C3)ccc12	22.8	20.7	5.4	-32.2	10.4	0.5	/
CCOc1cccc(CNCCO)c1OCc1ccc(Cl)cc1	-16.6	-28.5	7.2	-0.4	-20.6	-9.3	/
CCOC(=O)c1c(C)nc2sc(C(=O)Nc3ccc(C(C)=O)cc3)c(N)c2c1-c1ccc(OC)cc1	4.8	-7.9	28.5	-10.2	-90.3	5.6	/
Cc1ccc(COc2ccc(C)nc2[N+](=O)[O-])cc1	-151.2	-154.7	-74.5	-163.2	-118.1	-208.2	-84.8
SMILES	Jurkat NFkB inh	697 NFkB inh	Gli-Sufu block	KLF5 inh	aSyn UTR inh	Mdm2 MdmX PPI	Jurkat NFkB conf
COc1ccc(N=Nc2cc(C)ccc2O)cc1	-159.0	-170.4	-74.5	-90.8	-32.6	-186.4	-134.1
Cc1cc2oc3ccc(NCCCn4ccnc4)cc3c(=O)c2cc1C	-167.5	-199.1	-37.8	/	-85.9	9.9	-19.9
O=C(O)c1ccccc1CC(CCc1ccccc1)C(=O)O (stereo not given)	/	/	12.7	/	/	/	/
CCOc1cc(C(=O)CCC(=O)OCC(=O)NC(=O)NCC(C)C)ccc1O	-1.7	-4.0	-3.5	-13.5	-6.3	4.3	/
COc1ccc(C(=O)NCC(c2ccco2)N2CCc3ccccc32)cc1 (stereo not given)	63.4*	-64.8	18.9	/	21.5	49.5	23.1
COc1cc(C(=O)N/N=C(\C)c2ccc3c(c2)OCO3)cc(OC)c1OC	52.3*	-25.9	6.1	31.4	11.3	49.9	2.0
COc1cccc(CN(C)C(=O)c2cccc(S(=O)(=O)N3CCN(c4ccccc4)CC3)c2)c1OC	/	/	23.4	/	/	/	/
Cc1cccc(Nc2nc(-c3ccccn3)cs2)n1	-185.3	-169.1	-61.0	-217.1	-17.7	-105.5	-92.5
O=C(CNc1cccc2ccccc12)N/N=C/c1ccc[nH]1	59.3*	8.5	25.5	-20.9	11.5	-11.0	-3.2
Nc1ccc(C(=O)Nc2nc3ccccc3s2)cc1	-201.3	-140.3	-144.4	-103.2	-4.7	-144.0	-138.8
CCOC(=O)C1CCCN(C(=O)c2cc3c(-c4cccc(OC)c4)nn(C)c3s2)C1 (stereo not given)	55.1*	-14.7	-2.6	-18.2	-18.9	42.3	11.4
Cc1sc2ncnc(Sc3ccccc3C(=O)O)c2c1C	4.9	22.0	3.7	-26.7	3.0	25.8	/
S=c1nc(C2CC2)n(-c2ccccc2)[nH]1	0.7	6.7	-14.9	-1.4	0.9	3.7	/
Cc1ccc(NC(=O)c2cc(F)c(F)cc2Cl)nc1	-70.8	-51.9	-89.8	-123.8	-130.0	-85.0	/
O=C(Nc1ccc(S(=O)(=O)N2CCCCC2)cc1)c1ccc(CN2CCOCC2)cc1	61.9*	11.6	38.0	4.6	23.3	15.4	60.8*
CN(c1ccccc1)S(=O)(=O)c1cccc(NC(=O)c2ccc(Cl)c([N+](=O)[O-])c2)c1	62.9*	-4.9	6.5	/	/	23.7	10.3
O=C(Nc1ccc2c(c1)OCO2)c1cc(Cl)ccn1	-140.3	-134.3	-76.7	/	/	-101.3	/
Cc1ccc(Nc2nc(-c3ccc(F)cc3)cs2)nc1	-175.0	-186.9	-80.7	-188.0	-174.9	-188.2	-80.8
Cc1ccc(O)c(NC(=O)Cc2ccc3ccccc3c2)c1	74.3*	-23.4	28.0	4.1	10.9	5.3	37.2
Cc1cc(C)n(CC(=O)NNC(=O)COc2ccc(Br)cc2F)n1	1.5	14.8	5.3	/	/	1.2	/
Cc1cc(C)n2c(=O)[nH]nc2c1	/	/	-0.4	/	/	/	/
CCn1cc2nc(SCC(=O)Nc3ccc(OC)c(OC)c3)n(Cc3ccc(OC)cc3)c(=O)c2n1	-40.9	-35.6	27.5	-0.6	31.1	-17.3	/
CCOC(=O)C1=C(C)Nc2ccccc2N=C1NC(=O)c1cc(C)on1	-9.5	29.0	4.0	/	/	8.0	/
CC(C)CCNC(=O)c1ccc(Cl)c(NC(=O)c2ccccc2F)c1	16.6	25.4	/	-22.3	24.7	-2.7	/
COC(=O)c1sccc1N/N=C/c1ccc(OC)c(OC)c1OC	-29.2	-40.6	-57.2	-50.0	-140.1	-28.6	/
Clc1ccc(SCc2cc(-c3ccccc3)on2)cc1	-1.1	29.3	-11.4	-1.1	-75.5	22.0	/

Screening data: PubChem BioAssay, several laboratories
